Screens from PubChem.
HIF activator: HIF pathway transcriptional activation; U2OS HRE-luciferase reporter, luminescence; normalized: DMSO 0%, desferrioxamine 100%; activation, % at 7.5 µM (by protocol); actives 0.32% (n = 300,000); AID 1910;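 active = mean activation of at least 10% of the iron chelator positive control signal, with at least half of replicates also reaching 10%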
SUMO Mot1 rescue: blocks SUMOylation pathway, rescuing yeast Mot1-301 growth. S. cerevisiae Mot1-301 growth rescue, ATP luminescence, 38.5C; percent above DMSO median, 100 means doubled. growth rescue, % at 18.8 µM. actives 1% (n = 320,000). AID 2716;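 active = every valid replicate shows activation above 250% relative to neutral control wells; inactive = the rest, any valid replicate at or below 250%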;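 also: OY570 slx delta 5 strain wells were the positive control but not used for scaling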
ALR inh: blocks human ALR sulfhydryl oxidase activity; P55789; purified ALR, DTT oxidation, H2O2 HRP-luminol luminescence; inhibition, % (test concentration not listed); actives 3.8% (n = 290,000); AID 485317;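 active = mean replicate inhibition above about 79%, with every replicate also reaching it, limit read from the data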
Target sequence (P55789 whole entry, looked up): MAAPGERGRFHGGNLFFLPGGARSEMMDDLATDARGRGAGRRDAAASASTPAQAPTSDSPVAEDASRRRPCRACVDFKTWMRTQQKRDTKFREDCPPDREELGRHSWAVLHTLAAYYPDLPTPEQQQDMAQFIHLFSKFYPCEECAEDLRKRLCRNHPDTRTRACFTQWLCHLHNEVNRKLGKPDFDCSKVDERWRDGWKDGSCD
M18AAP inhibitor: PfM18AAP enzyme inhibition; recombinant PfM18AAP, H-Glu-NHMec fluorogenic cleavage; inhibition, % at 7.35 µM; actives 1.2% (n = 290,000); AID 1822;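 active = inhibition above the campaign mean inhibition over all tested compounds plus 3 SD, cut at about 28% in these data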;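 also: 0% = plate median of test compound wells and 100% = 2 mM ZnCl2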
* = called active by the depositor; i = inactive; ? = inconclusive; · = no result given. Compounds with a hit are over-represented: about 5.3% of the library has one in this group of screens.

SMILES	HIF activator	SUMO Mot1 rescue	ALR inh	M18AAP inhibitor
CN(C)c1ccc(/C=N/n2c(COc3ccccc3)n[nH]c2=S)cc1	0	-8	·	22
N#C/C(=C\Nc1ccc2c(c1)OCCO2)c1nc(-c2ccccc2)cs1	0	5	-4	0
Cc1ccc(CN2CCN(/N=C/c3cccs3)CC2)cc1	-1	2	14	-7
N#Cc1ccsc1NC(=O)CSc1ncnc2ccccc12	0	3	98*	-1
COc1cccc(C(=O)NCCNC(=O)c2ccc(C)nc2)c1	-1	-12	-1	-2
C/C(=N\Nc1nc2ccccc2[nH]1)c1ccc(C)o1	2	-19	99*	11
COc1cccc(NC(=O)C2C3C=CC(O3)C2C(=O)NCc2cccnc2)c1 (centres undefined)	0	·	98*	-7
CCn1c(CSc2nc3ccccc3[nH]2)n[nH]c1=S	·	0	96*	-12
CSCc1ccc(C(=O)NCc2ccc(F)cc2)cc1	1	5	98*	1
CNc1ccc(Br)cc(C(=O)/C=C/c2ccc3c(c2)OCO3)c1=O	0	6	1	28*
COc1ccc(NC(=O)CSc2nc3cccnc3n2C)cc1	0	-12	99*	4
O=C(O)CSc1c2c(nc3cc(C(=O)Nc4cccc(C(F)(F)F)c4)ccc13)CCC2	1	50	96*	0
O=C(Cn1cnc([N+](=O)[O-])n1)N/N=C/c1cc(Cl)ccc1O	15*	9	-15	13
Cc1cc(C)c2nc(N3C(=O)C(O)=C(C(=O)c4ccco4)C3c3ccco3)sc2c1 (centres undefined)	2	0	98*	26
CCOc1cc(/C=N/NC(=O)C(OC)c2ccccc2)ccc1O (centres undefined)	0	29	100*	3
Cc1nn(C)cc1S(=O)(=O)N1CCN(Cc2cccc(Cl)c2)CC1	0	271	0	11
Cc1nnsc1C(=O)N/N=C/c1ccc2ccccc2c1O	115*	4	-45	2
Cc1c[n+](CC(=O)c2ccccc2)c(C)cn1	2	3	-3	2
Oc1[nH]c2ccc(Br)cc2c1N=NC(=S)N1CCOCC1	161*	240	99*	8
CCn1c(C)nc2cc(C(=O)NNC(=O)Nc3ccc(Cl)cc3)ccc21	0	-3	40	20
Cc1nc2ccc(S(=O)(=O)N(C)CC(=O)NCc3ccc(N(C)C)cc3)cc2s1	0	11	85*	10
CCC1Oc2ccccc2N(CC(=O)NCCc2ccc(OC)c(OC)c2)C1=O (centres undefined)	1	-4	-7	-2
Cc1ccc(CNCC(=O)Nc2cccc(S(=O)(=O)NC3=NCCCCC3)c2)cc1	0	-10	-3	-12
Cn1c(SCC(=O)c2ccccc2)nnc1-c1cnccn1	2	-16	97*	1
Cc1ccc(S(=O)(=O)CC(=O)Nc2nc(-c3ccccc3)cs2)cc1	0	3	-3	-2
SMILES	HIF activator	SUMO Mot1 rescue	ALR inh	M18AAP inhibitor
Cn1c(/C=C/c2cccc([N+](=O)[O-])c2)c([N+](=O)[O-])c(=O)n(C)c1=O	0	-10	98*	24
Cc1ccc(S(=O)(=O)N(C)C)cc1NC(=O)COC(=O)c1ccc2c(c1)NC(=O)CS2	0	79	-5	-3
COc1ccc(S(=O)(=O)N2CCCC(C(=O)NCc3ccc4c(c3)OCO4)C2)cc1 (centres undefined)	0	-2	·	1
Cc1cccc(C(=O)N[C@H](C(=O)Nc2ccc3c(c2)OCO3)C(C)C)c1	·	-2	-7	·
CC1(C)Cc2c(cnn2-c2cccc(F)c2)C(NC(=O)c2ccc(=O)[nH]n2)C1 (centres undefined)	1	14	92*	-4
Clc1ccc2[nH]c3c(c2c1)CCc1cn[nH]c1-3	1	80	99*	4
Cc1ccc(S(=O)(=O)CCC(=O)N(CCCN2CCOCC2)c2nc3ccccc3s2)cc1	2	-22	98*	·
Cc1cccc(NC(=O)c2ccccc2O)c1C	2	2	4	8
Cc1nnc(-n2ncc(C#N)c2N)c2nn(-c3ccccc3F)c(C)c12	·	·	·	0
COc1cccc(/C=N/NC(=O)c2c(C)nc3ccc(Br)cn23)c1O	32*	-9	44	6
S=C(NCCc1ccccc1)N1CCN(C2CCCCC2)CC1	0	79	-6	-1
COc1cccc(/C=C/c2[nH]c(=O)[nH]c(=O)c2[N+](=O)[O-])c1O	0	-7	98*	14
CC(CN1CCN(C)CC1)OC(=O)c1ccccc1Cl (centres undefined)	0	346*	2	-15
O=C(CSc1nnc(C2CC2)n1C1CC1)c1ccc(F)cc1	·	10	?	·
Cc1c(C#N)c(NC(=O)CCl)n(Cc2ccc(F)cc2)c1C	-2	-2	32	5
Cc1nc(CC(C)C)cc(C(=O)N2CCCC(Nc3ccc(C)c(C)c3)C2)n1 (centres undefined)	0	222	?	5
c1ccc(-c2nnc(-c3ccccn3)nc2NC2CCCCC2)cc1	472*	-23	1	-1
CCOC(=O)CNC(=S)N(CCCN1CCCCCC1)Cc1cccs1	0	-10	1	-6
COc1ccc(Cl)cc1-c1n[nH]c(=S)n1C	0	-19	89*	27
Brc1cc2c(cc1COc1ccc(-c3nn[nH]n3)cc1)OCO2	0	1	98*	-3
CC1CN2C(c3ccc(Cl)cc3)=CSC2=N1 (centres undefined)	-17	-16	99*	10
Cc1[nH]n(C)c(=O)c1C(=O)c1c(-c2ccccc2Cl)noc1C	1	-9	85*	7
CC(=O)NCC(=O)OCc1ccc([N+](=O)[O-])cc1	0	264	-3	3
Cc1ccc(NC(=O)CSCc2cc(=O)n3ccsc3n2)c(C)c1	-1	-15	10	-6
O=C(CSc1cn(CC(=O)N2CCCCCC2)c2ccccc12)NCC1CCCO1 (centres undefined)	-1	-14	52	2
SMILES	HIF activator	SUMO Mot1 rescue	ALR inh	M18AAP inhibitor
COc1ccc(N(CC(=O)NCc2ccccc2)C(=O)Cn2nnc(-c3ccccc3F)n2)cc1OC	0	-10	2	3
CC(=O)c1ccccc1NC(=O)CCCNC(=O)c1ccc(Cl)cc1	-6	-17	-9	2
CCC(CC)c1nnc(NC(=O)C2CSC3(C)CCC(=O)N23)s1 (centres undefined)	0	-2	17	·
O=c1c2ccccc2cnn1Cc1n[nH]c(=S)n1C1CC2CCC1C2 (centres undefined)	0	33	86*	5
COc1ccccc1CN(C)CC(=O)NC1CCCc2ccccc21 (centres undefined)	0	-17	-18	-5
Cc1onc(C(=O)N2CCN(c3ccccc3)CC2)c1[N+](=O)[O-]	0	·	95*	-3
Cc1ccc(N2C(=O)C3CCCN3C2=S)cc1 (centres undefined)	1	231	-4	3
Oc1ccc(/C=N/Nc2ccc(C(F)(F)F)cn2)cc1	5	18	97*	1
O=C(NCc1ccc(Cl)cc1)c1cccc2c1C(=O)N(CC1CCCO1)C2 (centres undefined)	0	0	9	-1
Cn1nc(-c2ccccc2)c(C(=O)NC(C(=O)O)c2ccccc2)c1Cl (centres undefined)	0	10	6	-2
COc1ccc(C2=NC(c3ccccc3)CO2)cc1 (centres undefined)	5	-8	1	4
COc1ccccc1C(=O)NCC(=O)NCCC(c1ccccc1)c1ccccc1	·	7	-3	·
